PubChem BioAssay (NCATS)
Results filed as inconclusive are left out. Calls of active or inactive are those of the source. Calls come from the whole dose curve; as a rule, active = well fitted curve in the direction sought with a large enough effect; inconclusive = small, poorly fitted or top-dose-only effect, or another doubt; inactive = no such curve, though single readings can be large; an effect the other way counts as inactive or inconclusive.

What was measured:
[1] = qHTS to identify inhibitors of the type 1 interferon - major histocompatibility complex class I in skeletal muscle: primary screen against the NCATS Pharmaceutical Collection (AID 1347407);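 note: luminescence of HiBiT knocked into endogenous HLA-B as interferon-induced MHC class I level; % is set by controls: 0 for no effect and ±100 for the full control effect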
How it was run: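 HLA-B HiBiT myoblasts, dexamethasone-free growth medium + 4 ng/ml IFN-b; compounds pinned 1 h after seeding, […] from 46 uM; 24 h, 37 C, 5% CO2; lytic HiBiT detection, 10 min RT, luminescence.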

[2] = target: Protein phosphatase 1D (Homo sapiens) (UniProt O15297); assay: RapidFire Mass Spectrometry qHTS Assay for Modulators of WT P53-Induced Phosphatase 1 (WIP1) (AID 1347424);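 note: amount of dephosphorylated VEPPL-S-QETFS peptide product formed by WIP1; series mostly up to about 63 µM; plate controls were DMSO wells for no effect and GSK830371 inhibitor control at 10 µM for full effect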
Protein phosphatase 1D (Homo sapiens), sequence (O15297 whole entry, looked up): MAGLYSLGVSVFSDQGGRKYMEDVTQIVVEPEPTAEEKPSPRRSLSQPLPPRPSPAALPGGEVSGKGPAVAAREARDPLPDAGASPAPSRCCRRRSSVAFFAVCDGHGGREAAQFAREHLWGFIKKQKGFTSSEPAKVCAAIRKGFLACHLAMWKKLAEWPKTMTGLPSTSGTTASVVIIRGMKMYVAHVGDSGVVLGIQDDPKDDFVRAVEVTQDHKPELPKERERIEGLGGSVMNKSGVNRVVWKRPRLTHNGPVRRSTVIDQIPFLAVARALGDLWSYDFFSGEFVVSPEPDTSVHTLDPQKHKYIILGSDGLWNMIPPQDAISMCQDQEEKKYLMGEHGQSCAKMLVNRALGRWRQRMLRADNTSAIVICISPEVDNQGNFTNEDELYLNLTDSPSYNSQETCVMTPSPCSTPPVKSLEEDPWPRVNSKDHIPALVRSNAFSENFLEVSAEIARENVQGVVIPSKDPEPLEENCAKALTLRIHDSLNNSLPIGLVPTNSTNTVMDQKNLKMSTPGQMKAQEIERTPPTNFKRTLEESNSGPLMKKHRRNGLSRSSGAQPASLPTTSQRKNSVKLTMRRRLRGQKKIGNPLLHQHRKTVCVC
How it was run: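 10 nM WIP1 + cpd, 1 h RT; + 2 uM VEPPL-pS-QETFS, 5 min RT; stop 0.5% formic acid; labelled product standard 1 uM; RapidFire MS. Buffer 50 mM Tris pH 7.5, 30 mM MgCl2, 1 mM TCEP.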

[3] = target: Protein phosphatase 1D (Homo sapiens) (UniProt O15297); assay: Rhodamine-PBP qHTS Assay for Modulators of WT P53-Induced Phosphatase 1 (WIP1) (AID 1347425); note: % of control where 0% means no effect
How it was run: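 The read-out is the change in Rhodamine-PBP fluorescence (f1 - f0, ex 525/em 598 nm) as Pi is released, read each minute for 11 min. Final reaction: 5 nM WIP1, 10 uM phosphopeptide VEPPL-pS-QETFS, 10 uM Rh-PBP, 50 mM Tris-HCl pH 7.5, 30 mM MgCl2. Compound was preincubated with enzyme for 1 hour at room temperature.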

[4] = Primary qHTS for inhibitors of La Crosse Virus (LACV) - induced cell death in SH-SY5Y cells (AID 1508616);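 note: top concentration of the series differs between compounds; 0% = infected DMSO wells and 100% = uninfected DMSO wells; higher means more rescue of cells from virus-induced death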
How it was run: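 SH-SY5Y cells (6000/well) plated 24 h, then given compounds by pin transfer and LACV at 0.01 MOI for 6 days at 37C. Viability measured by ATPLite luminescence, normalized to infected DMSO and uninfected DMSO.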

[5] = target: Calcium and integrin-binding protein 1 (Homo sapiens) (UniProt Q99828); assay: Primary qHTS for Identification of Calcium Integrin Binding Protein 1 (CIB1) Competitor (AID 1508620);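 note: GST tagged CIB1 binding a fluorescein labelled alphaIIb integrin peptide tracer; top concentration of the series differs between compounds; % is set by controls: 0 for no effect and ±100 for the full control effect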
Calcium and integrin-binding protein 1 (Homo sapiens), sequence (Q99828 whole entry, looked up): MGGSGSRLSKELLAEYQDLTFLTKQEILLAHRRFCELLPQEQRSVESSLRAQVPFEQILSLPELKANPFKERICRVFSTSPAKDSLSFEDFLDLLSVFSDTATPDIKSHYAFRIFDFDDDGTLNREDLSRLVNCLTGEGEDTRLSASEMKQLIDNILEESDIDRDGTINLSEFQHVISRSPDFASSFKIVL
How it was run: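 CIB1-GST (1 uM final) and compound incubated 15 min at room temperature before adding FITC-alphaIIb peptide tracer (100 nM final). Competition for binding read by fluorescence polarization (ex 480, em 540) after another 15 min at room temperature.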

[6] = Primary qHTS for small molecule stabilizers of the endoplasmic reticulum resident proteome: Secreted ER Calcium Modulated Protein (SERCaMP) assay (AID 1508630); note: % is set by controls: 0 for no effect and ±100 for the full control effect
How it was run: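 GLuc-SERCaMP-expressing SH-SY5Y cells, pretreated 16 h with compound, are challenged with thapsigargin to empty ER calcium stores; after 4 h, coelenterazine is added directly to the medium and luminescence is imaged.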

[7] = Counterscreen qHTS for small molecule stabilizers of the endoplasmic reticulum resident proteome: GLuc-NoTag assay (AID 1508627);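 note: SH-SY5Y cells given compound then 100 nM thapsigargin to empty ER calcium; series mostly up to about 76 µM; 0% = thapsigargin alone and -100% = DMSO vehicle control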
How it was run: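 Luminescence of Gaussia luciferase secreted into the medium (coelenterazine, 0.07x final, unlysed cells) was the read-out. Human SH-SY5Y neuroblastoma cells constitutively secreting untagged GLuc received compound for 19 h, then 100 nM thapsigargin for 4 h.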

[8] = Confirmatory qHTS for small molecule stabilizers of the endoplasmic reticulum resident proteome: Secreted ER Calcium Modulated Protein (SERCaMP) assay (AID 1508628); note: series mostly up to about 76 µM; % is set by controls: 0 for no effect and ±100 for the full control effect; nearly all actives have a fitted effect of over 40% in size
How it was run: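 SH-SY5Y cells stably expressing GLuc-SERCaMP, treated 16 h with compound (primary 1.53, 7.67, 38.3 uM; confirmation 11 concentrations, up to 76.6 uM), then 100 nM thapsigargin for 4 h. Secreted Gaussia luciferase in medium read by coelenterazine luminescence.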

[9] = Cell Viability qHTS for small molecule stabilizers of the endoplasmic reticulum resident proteome (AID 1508629); settings: cell viability counter-screen, 100 nM thapsigargin for final 4 h;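 note: human SH-SY5Y neuroblastoma cells carrying the GLuc-SERCaMP reporter; compound exposure about 46 h in total before the viability read; % is set by controls: 0 for no effect and ±100 for the full control effect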

NS(=O)(=O)c1cc2c(cc1Cl)NC(CSCc1ccccc1)=NS2(=O)=O
inactive: Potency [1] | outcome [2] | outcome [3] | outcome [4] | outcome [5] | Potency [6]

[Cl][In]([Cl])[Cl]
inactive: Potency [1] | outcome [5]

NC(=O)N/N=C/c1ccc([N+](=O)[O-])o1
inactive: Potency [1] | outcome [2] | outcome [3] | outcome [4] | outcome [5] | Potency [6]

COC(=O)[C@H]1[C@H]2C[C@@H]3c4[nH]c5cc(OC)ccc5c4CCN3C[C@H]2C[C@@H](OC(=O)COc2ccc(OC)cc2)[C@@H]1OC
inactive: Potency [1] | outcome [2] | outcome [3] | outcome [4] | outcome [5] | Potency [6]

CC(COc1ccccc1)NC(C)C(O)c1ccc(O)cc1 (configuration not stated)
inactive: Potency [1] | outcome [2] | outcome [3] | outcome [4] | outcome [5] | Potency [6]

CCCCCCCCCCCCOS(=O)(=O)O
inactive: outcome [2] | outcome [3] | outcome [4]

Cc1cc(CC(=O)O)n(C)c1C(=O)c1ccc(Cl)cc1
inactive: Potency [1] | outcome [2] | outcome [3] | outcome [4] | outcome [5] | Potency [6]

Cc1cccc(Nc2cc(Cl)nc(SCC(=O)O)n2)c1C
inactive: Potency [1] | outcome [2] | outcome [3] | outcome [4] | outcome [5] | Potency [6]

CCOc1nc2cccc(C(=O)O)c2n1Cc1ccc(-c2ccccc2-c2nn[nH]n2)cc1
inactive: Potency [1] | outcome [2] | outcome [3] | outcome [4] | outcome [5] | Potency [6]

NC(CSCC(=O)O)C(=O)O (configuration not stated)
inactive: Potency [1] | outcome [2] | outcome [3] | outcome [4] | outcome [5] | Potency [6]

Cc1c(Cl)cccc1Nc1ccccc1C(=O)O
inactive: Potency [1] | outcome [4] | outcome [5] | Potency [6]

Cc1ccc(C(C)C)cc2c(C)ccc1-2
inactive: Potency [1] | outcome [2] | outcome [3] | outcome [4] | outcome [5] | Potency [6]

O=S(=O)(O)c1cc(I)c(O)c2ncccc12
inactive: Potency [1] | outcome [2] | outcome [3] | outcome [4] | outcome [5] | Potency [6]

c1ccc(CN(CC2=NCCN2)c2ccccc2)cc1
inactive: Potency [1] | outcome [2] | outcome [4] | Potency [6]

O=c1[nH]cnc2c1ncn2[C@@H]1O[C@H](CO)[C@@H](O)[C@H]1O
inactive: Potency [1] | outcome [2] | outcome [3] | outcome [4] | outcome [5] | Potency [6]

O=C(O)[C@H](O)c1ccccc1
inactive: Potency [1] | outcome [2] | outcome [3] | outcome [5]

CO/N=C(\C(=O)N[C@@H]1C(=O)N2C(C(=O)O)=C(CSc3nc(=O)c(O)nn3C)CS[C@H]12)c1csc(N)n1
inactive: Potency [1] | outcome [3] | outcome [4] | outcome [5]

O=C(O)Cc1sc(-c2ccccc2)nc1-c1ccc(Cl)cc1
inactive: Potency [1] | outcome [2] | outcome [3] | outcome [4] | Potency [6]

NCCNCCNCCN
inactive: outcome [2] | outcome [3] | outcome [4]

CCCCC(CC)COC(=O)c1ccccc1O (configuration not stated)
inactive: Potency [1] | outcome [2] | outcome [3] | outcome [4] | outcome [5] | Potency [6]

CCC(=O)c1ccc(O)cc1
inactive: Potency [1] | outcome [2] | outcome [3] | outcome [4] | outcome [5] | Potency [6]

CC(O)COc1ccccc1 (configuration not stated)
inactive: Potency [1] | outcome [2] | outcome [3] | outcome [4] | outcome [5] | Potency [6]

Cc1cc2nc3c(=O)[nH]c(=O)nc-3n(C[C@H](O)[C@H](O)[C@H](O)CO)c2cc1C
inactive: Potency [1] | outcome [2] | outcome [3] | outcome [4] | Potency [7] | Potency [8] | max response [9] 11.4%

C[C@@H]1CN(c2c(F)c(F)c3c(=O)c(C(=O)O)cn(C4CC4)c3c2F)C[C@H](C)N1
inactive: Potency [1] | outcome [2] | outcome [3] | outcome [4] | outcome [5] | Potency [6]

OCC(CO)N[C@H]1C[C@](O)(CO)[C@@H](O)[C@H](O)[C@H]1O
inactive: Potency [1] | outcome [2] | outcome [3] | outcome [4] | outcome [5] | Potency [6]
